Molecules are shown by their SMILES. Results filed as inconclusive are left out. A number with no mark means an inactive call. The source made the active and inactive calls. Unless noted, calls come from the whole dose curve; as a rule, active = well fitted curve in the direction sought with a large enough effect in the repeat runs; inconclusive = weak or mixed curves; inactive = no such curve, though single readings can be large; an effect the other way counts as inactive or inconclusive.

Test [1] has as its target Nuclear receptor ROR-gamma (Homo sapiens) (UniProt P51449). Put plainly: qHTS assay to identify small molecule antagonists of the retinoid-related orphan receptor gamma (ROR-gamma) signaling pathway (AID 1159521; note: nearly all actives have a fitted effect of over 50% in size; note: potency is the fitted concentration of half-maximal effect;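 for activity change, negative = inhibition: CHO cells with doxycycline inducible ROR-gamma driving an RORE luciferase reporter; top concentration of the series differs between compounds; % is set by controls: 0 for no effect and ±100 for the full control effect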). In short, it runs like this: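 Readout: ONE-Glo luciferase luminescence, 30 min at room temperature. System: Tet-on RORγ CHO, RORE-LUC. Sequence: compound 2 h, doxycycline 1 uM final, 16 h at 37 C.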
(In general: Quantitative high-throughput screening tests each substance at several concentrations.)

Test [2] is described as follows: qHTS assay to identify small molecule agonists of the AP-1 signaling pathway - cell viability counter screen (AID 1159525; calls by dose curve; note: nearly all actives have a fitted effect of over 55% in size). In short, it runs like this:
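Same-well cytotoxicity counter screen of the Tox21 10K library in ME-180 cells. The readout is ATP-dependent luminescence after 5 h compound treatment. Data are normalised to DMSO and tetra n-octyl ammonium bromide controls.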

Test [3] in a line: qHTS assay to identify small molecule agonists of the AP-1 signaling pathway (AID 1159526; calls by dose curve; note: % is set by controls: 0 for no effect and ±100 for the full control effect).
Test [4] is described as follows: qHTS assay to identify small molecule agonists of the RXR signaling pathway - cell viability counter screen (AID 1159529). For activity change, negative = cytotoxicity: series mostly up to about 77 µM; % is set by controls: 0 for no effect and ±100 for the full control effect. Note: nearly all actives have a fitted effect of over 50% in size. Note: potency is the fitted concentration of half-maximal effect. The procedure, abridged:
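Tox21 10K compounds were tested for cytotoxicity against GeneBLAzer RXR-alpha HEK 293T cells grown in 2% charcoal-stripped FBS. Exposure lasted 16 hr at 37 C, 5% CO2; viability read by CellTiter-Glo luminescence.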

A short description of test [5]: qHTS assay to identify small molecule antagonists of the retinoid acid receptor (RAR) signaling pathway - cell viability counter screen (AID 1159551). Note: % is set by controls: 0 for no effect and ±100 for the full control effect; nearly all actives have a fitted effect of over 35% in size. The procedure, abridged:
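Cytotoxicity counter screen: ATP content quantified by CellTiter-Glo luminescence in C3RL4 cells treated 6 hr at 37 C with compound and retinol (1 uM final). Cells plated at 1,000/well and cultured overnight before dosing.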

Test [6] concerns the target Luciferin 4-monooxygenase (Photinus pyralis) (UniProt P08659). Put plainly: qHTS assay to identify small molecule inhibitors of firefly luciferase (AID 1224835). For activity change, negative = inhibition: series mostly up to about 120 µM; % is set by controls: 0 for no effect and ±100 for the full control effect. Note: nearly all actives have a fitted effect of over 25% in size. Note: potency is the fitted concentration of half-maximal effect. The procedure, abridged:
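Biochemical qHTS: compounds run as interplate titrations against purified firefly enzyme, with D-luciferin and ATP each at its KM concentration. Light output recorded by CCD imaging.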

A short description of test [7]: qHTS assay to identify small molecule agonists of the constitutive androstane receptor (CAR) signaling pathway - cell viability counter screen (AID 1224836). Note: nearly all actives have a fitted effect of over 45% in size. Note: potency is the fitted concentration of half-maximal effect. The procedure, abridged: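 Fluorescence from CellTiter-Fluor indicates live cells after 23 h exposure. The human hepatoma line expresses hCAR and a CYP2B6-2.2kb reporter. Incubation medium contains 0.75 uM PK11195 (final).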

Test [8] can be described thus: qHTS assay to identify small molecule antagonists of the constitutive androstane receptor (CAR) signaling pathway - cell viability counter screen (AID 1224837). Note: nearly all actives have a fitted effect of over 45% in size. Note: potency is the fitted concentration of half-maximal effect. In short, it runs like this:
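Cytotoxicity counter-screen: CellTiter-Fluor fluorescence after 23 h compound exposure (15-point qHTS) in double-stable HepG2-CYP2B6-hCAR cells, with 50 nM CITCO added.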

Test [9] concerns the target Nuclear receptor subfamily 1 group I member 3 (Homo sapiens) (UniProt Q14994). The test is described as follows: qHTS assay to identify small molecule antagonists of the constitutive androstane receptor (CAR) signaling pathway (AID 1224838).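 Note: HepG2 cells stably expressing hCAR with CYP2B6 luciferase reporter stimulated by CITCO; nearly all actives have a fitted effect of over 40% in size.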 Note: potency is the fitted concentration of half-maximal effect. The procedure, abridged: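 Antagonism measured as luciferase signal (ONE-Glo, 30 min, room temperature) in CAR-stimulated cells: HepG2-CYP2B6-hCAR double-stable line exposed 24 hr at 37 C to compound in a 15-point series plus 50 nM CITCO.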

The target is the same in test [10]. Put plainly: qHTS assay to identify small molecule agonists of the constitutive androstane receptor (CAR) signaling pathway (AID 1224839). Note: nearly all actives have a fitted effect of over 15% in size. Note: potency is the fitted concentration of half-maximal effect. In short, it runs like this:
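Stable hCAR/CYP2B6-2.2kb HepG2 line in DMEM with 10% FBS; compounds (15 concentrations) and 0.75 uM PK11195 final, 24 h at 37 C/5% CO2, then ONE-Glo luminescence after 30 min.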

Test [11] is described as follows: qHTS assay to identify small molecule antagonists of the retinoic acid receptor (RAR) signaling pathway (AID 1159552; note: nearly all actives have a fitted effect of over 50% in size; note: potency is the fitted concentration of half-maximal effect). The procedure, abridged:
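Overnight-plated C3RL4 reporter cells get compound, then retinol to 1 uM final; plates sit 6 hr at 37 C, 5% CO2. A luciferase reagent is added and light output recorded after 30 min at room temperature.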

A short description of test [12]: qHTS assay to identify small molecule antagonists of the estrogen related receptor (ERR) signaling pathway from Tox21 library - cell viability counter screen (AID 1224834). Note: nearly all actives have a fitted effect of over 30% in size. Note: potency is the fitted concentration of half-maximal effect. In short, it runs like this:
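CellTiter-Fluor fluorescence, read after 30 min at 37 C, measures viability of ERR cells. Cells plated at 2,000/well and incubated 6 h before pin-tool compound addition, then exposed 17.5 hours at 37 C.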

Test [13] addresses Retinoic acid receptor RXR-alpha (Homo sapiens) (UniProt P19793). The test is described as follows: qHTS assay to identify small molecule agonists of the RXR signaling pathway (AID 1159527; calls by dose curve; note: % is set by controls: 0 for no effect and ±100 for the full control effect; nearly all actives have a fitted effect of over 35% in size). In short, it runs like this: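 Reporter activation is measured as beta-lactamase activity via FRET substrate cleavage (emission 460/530 nm) in HEK 293T cells expressing an RXR-alpha-driven bla construct, following 16 hr compound exposure at 37 C.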

Sequence of Retinoic acid receptor RXR-alpha (Homo sapiens) (P19793 whole entry, looked up): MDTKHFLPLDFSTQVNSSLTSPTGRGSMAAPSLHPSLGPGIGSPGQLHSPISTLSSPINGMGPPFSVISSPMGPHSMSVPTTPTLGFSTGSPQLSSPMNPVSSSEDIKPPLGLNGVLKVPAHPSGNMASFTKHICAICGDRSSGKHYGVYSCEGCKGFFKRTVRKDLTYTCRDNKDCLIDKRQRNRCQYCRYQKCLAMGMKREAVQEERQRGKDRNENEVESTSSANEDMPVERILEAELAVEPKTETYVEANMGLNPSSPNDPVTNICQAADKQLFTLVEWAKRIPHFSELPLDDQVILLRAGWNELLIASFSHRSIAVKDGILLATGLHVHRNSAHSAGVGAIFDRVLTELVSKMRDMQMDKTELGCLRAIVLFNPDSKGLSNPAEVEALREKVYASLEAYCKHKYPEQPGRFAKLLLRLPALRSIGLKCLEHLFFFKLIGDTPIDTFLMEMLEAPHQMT
Sequence of Nuclear receptor subfamily 1 group I member 3 (Homo sapiens) (Q14994 whole entry, looked up): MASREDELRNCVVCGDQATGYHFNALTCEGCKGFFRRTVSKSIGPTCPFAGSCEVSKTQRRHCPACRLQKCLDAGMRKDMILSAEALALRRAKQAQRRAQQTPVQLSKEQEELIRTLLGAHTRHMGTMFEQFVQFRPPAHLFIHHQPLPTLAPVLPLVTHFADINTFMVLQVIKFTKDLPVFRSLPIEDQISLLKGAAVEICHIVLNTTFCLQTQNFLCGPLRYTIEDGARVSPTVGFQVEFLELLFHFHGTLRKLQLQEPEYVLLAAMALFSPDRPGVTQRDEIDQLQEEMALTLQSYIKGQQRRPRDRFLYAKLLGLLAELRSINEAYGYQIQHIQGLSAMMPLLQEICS
Sequence of Luciferin 4-monooxygenase (Photinus pyralis) (P08659 whole entry, looked up): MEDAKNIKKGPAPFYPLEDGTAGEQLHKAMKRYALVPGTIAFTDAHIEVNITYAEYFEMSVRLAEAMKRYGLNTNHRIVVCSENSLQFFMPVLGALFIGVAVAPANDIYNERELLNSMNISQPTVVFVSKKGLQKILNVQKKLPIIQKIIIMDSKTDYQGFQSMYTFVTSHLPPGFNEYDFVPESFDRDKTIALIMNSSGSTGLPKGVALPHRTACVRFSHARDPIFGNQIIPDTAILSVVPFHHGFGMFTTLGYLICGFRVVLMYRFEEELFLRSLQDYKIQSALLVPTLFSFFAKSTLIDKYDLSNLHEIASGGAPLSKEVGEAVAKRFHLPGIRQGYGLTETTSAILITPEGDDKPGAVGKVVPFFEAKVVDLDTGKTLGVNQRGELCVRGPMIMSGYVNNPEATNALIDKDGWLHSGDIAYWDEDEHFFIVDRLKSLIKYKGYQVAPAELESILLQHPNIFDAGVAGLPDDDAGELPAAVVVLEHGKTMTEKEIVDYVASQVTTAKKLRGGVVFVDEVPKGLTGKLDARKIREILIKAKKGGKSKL

With `Nc1ccc(F)c([N+](=O)[O-])c1`, the Potency entry in test [1], in [2], in test [3], in test [4], in [5] and in [6] was “inactive” throughout. Moreover, the Potency entry in test [7], in test [8], in [9] and in test [10] was “inactive” each time.

In the case of `CN1CCN(c2ccccc2/C=C2\SCCN(c3ccc(Cl)c(Cl)c3)C2=O)CC1`, the Potency in test [1] is 7.7 µM (active); in [4], 24.5 µM (active); in test [11] it was 48.6 µM (active); in test [12] it was 54.5 µM (active); in [7], 43.3 µM (active); in test [8] it was 24.3 µM (active). Also, the Potency entry in test [6], in [9] and in [10] was “inactive” in each case.

For `O=C(Cl)c1ccc(Cl)cc1Cl`, the Potency entry in [2], in test [3], in test [13], in test [4], in test [5] and in [11] was “inactive” in each case. The Potency entry in [12], in [7], in test [8] and in test [10] was “inactive” throughout. The Potency in test [6] was 25.2 µM (active).

On to `Oc1cccc2c(O)cccc12`, for which the Potency in test [1] was 68.6 µM (active); in test [10], 30.6 µM (active). The Potency result in test [5] and in test [9] was “inactive” throughout.

Turning to `Oc1ccc(C2(c3ccc(O)c(C4CCCCC4)c3)CCCCC2)cc1C1CCCCC1`, the Potency was 17.2 µM (active) in test [1]; 19.5 µM (active) in [4]; 27.3 µM (active) in test [11]; 61.1 µM (active) in test [12]; 48.6 µM (active) in test [7]; 27.3 µM (active) in test [8]. For the same compound, the Potency in [9] is 27.3 µM (active). Besides, the Potency entry in test [6] and in test [10] was “inactive” in each case.

Turning to `CCN(CCC#N)c1ccc(N=Nc2ccc([N+](=O)[O-])cc2)cc1`, the Potency result in [2], in [3], in test [13], in test [4], in test [11] and in test [12] was “inactive” in each case. The Potency result in test [6], in test [7] and in [8] was “inactive” in each case. In test [10], the Potency was 13.7 µM (active).

On to `CCNc1nc(NC(C)(C)C)nc(OC)n1`, for which the Potency entry in [2], in test [3], in test [13], in test [4], in [5] and in test [11] was “inactive” in each case. Besides, the Potency result in test [12], in [6], in test [7], in [8] and in test [9] was “inactive” each time. In addition, the Potency in [10] is 30.6 µM (active).

As to `COC(=O)c1ccc([N+](=O)[O-])cc1`, the Potency result in test [2], in [3], in test [13], in test [4], in test [5] and in [11] was “inactive” in each case. Besides, the Potency result in [12], in test [6], in [7], in test [8] and in [10] was “inactive” throughout.

As to `Cc1cc(Br)ccc1NC(=O)CCl`, the Potency in test [1] was 19.3 µM (active); in test [4] it was 21.9 µM (active); in test [12] it was 19.3 µM (active); in [7], 48.6 µM (active); in test [8] it was 54.5 µM (active). For the same compound, the Potency entry in test [5], in [6] and in test [10] was “inactive” each time.

In the case of `O=C(O)C[C@H](O)C[C@H](O)/C=C/c1c(C2CC2)nc2ccccc2c1-c1ccc(F)cc1`, the results for the viability change, negative = cytotoxic in [2], in test [12] and in test [7] were 2.51% [at 15.8 µM], 0.576% [at 19 µM] and -13.2% [at 19 µM], respectively. Also, the activation in [3] was 4.12% [at 15.8 µM]; in test [13], -9.56% [at 15.8 µM]; in [10], -6.78% [at 19 µM]. The activity change, negative = cytotoxicity in test [5] was 1.42% [at 19 µM]; in test [8], -0.918% [at 19 µM]. Further, the activity change, negative = inhibition in test [6] was 5.31% [at 23.6 µM].

Consider `CSc1ccc(O)cc1C`, for which the Potency in test [1] was 43.3 µM (active). Further, the Potency entry in [12], in test [6] and in test [7] was “inactive” throughout.

In the case of `CCC(O)CO` (stereo not drawn), the Potency entry in test [2], in test [3], in [13], in [4], in [5] and in test [12] was “inactive” each time. Moreover, the Potency result in [6], in test [7], in test [8], in test [9] and in test [10] was “inactive” in each case.

The record behind these values is PubChem BioAssay (Tox21).
